High-throughput results deposited in PubChem by several laboratories.
Only some compounds are listed: those with a hit (about 6.6% of all), similar ones and a draw of the others.
Gli-Sufu block – blocks Gli-Sufu signaling in a luciferase reporter | actives 0.74% (n = 340,000) | Sufu-KO-LIGHT fibroblasts, Gli luciferase reporter luminescence | inhibition, % at 5 µM;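 active means inhibition above about 55%, limit read from the data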
Mdm2 MdmX PPI – disrupts the human Mdm2-MdmX interaction | O15151+Q00987 | SaOS-2 split-luciferase Mdm2/MdmX complementation, luminescence | inhibition, % at 8 µM | actives 3% (n = 330,000);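 active means inhibition of at least 50% at 8 µM in the primary screen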
Target sequence (O15151 whole entry, looked up): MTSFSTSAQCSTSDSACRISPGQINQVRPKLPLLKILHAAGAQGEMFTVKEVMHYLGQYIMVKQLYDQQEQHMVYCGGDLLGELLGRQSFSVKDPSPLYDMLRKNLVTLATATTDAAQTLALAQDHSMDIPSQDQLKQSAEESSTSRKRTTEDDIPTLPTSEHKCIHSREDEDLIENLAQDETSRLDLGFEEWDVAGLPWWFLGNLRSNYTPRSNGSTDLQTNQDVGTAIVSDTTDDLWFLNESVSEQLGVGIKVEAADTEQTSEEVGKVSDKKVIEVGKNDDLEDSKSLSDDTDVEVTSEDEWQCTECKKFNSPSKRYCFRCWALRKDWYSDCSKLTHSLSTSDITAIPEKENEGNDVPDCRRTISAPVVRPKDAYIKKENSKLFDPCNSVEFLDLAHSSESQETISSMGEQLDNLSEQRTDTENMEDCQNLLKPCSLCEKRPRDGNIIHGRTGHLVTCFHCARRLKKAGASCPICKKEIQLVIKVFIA
Target sequence (Q00987 whole entry, looked up): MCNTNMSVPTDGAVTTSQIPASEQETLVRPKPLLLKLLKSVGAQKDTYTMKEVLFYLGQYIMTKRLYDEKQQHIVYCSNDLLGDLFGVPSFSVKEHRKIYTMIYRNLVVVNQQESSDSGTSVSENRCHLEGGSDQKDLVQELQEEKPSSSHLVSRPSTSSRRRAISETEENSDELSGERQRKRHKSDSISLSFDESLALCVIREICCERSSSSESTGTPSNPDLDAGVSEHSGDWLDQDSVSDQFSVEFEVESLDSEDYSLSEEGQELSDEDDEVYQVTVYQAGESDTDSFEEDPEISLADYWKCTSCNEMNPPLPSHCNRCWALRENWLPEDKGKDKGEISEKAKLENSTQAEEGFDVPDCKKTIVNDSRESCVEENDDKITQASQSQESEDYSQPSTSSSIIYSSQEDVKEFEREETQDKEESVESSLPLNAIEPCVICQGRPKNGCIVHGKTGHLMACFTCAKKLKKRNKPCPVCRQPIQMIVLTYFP
GRIN3A LBD mod – modulators (binders) of human NR3A ligand-binding domain; NR3A LBD differential scanning fluorimetry, Tm shift; 0% = protein alone, 100% = glycine-bound protein; Tm shift relative to glycine control, % at 25 µM; actives 2.5% (n = 340,000); AID 1259313;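 active means melting temperature shift of at least 10% of the positive control shift, at one fixed dose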
CSC inhib – blocks cancer stem cells. AID 2717. cancer stem cell-like cells viability, luminescence. inhibition, % at 7.5 µM. actives 1.1% (n = 300,000); in the data active means inhibition above about 75%; tested in HMLE shEcad cells
MPTP block – permeability transition pore inhibition; isolated mouse mitochondria, Ca2+ swelling absorbance, 30 min; inhibition, % at 10 µM; actives 1.4% (n = 360,000); AID 602449;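 active means inhibition of 50% or more, scaled per plate between neutral and stimulator controls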
Beta cell apopt – blocks beta cell apoptosis; actives 0.8% (n = 300,000); INS-1E cytokine-induced death, ATP luminescence, 48 h; percent of positive-control rescue, neutral wells zero; protection from apoptosis, % (concentration not given with the values); AID 435005;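 active means Every replicate reaches about 75%, or at least half do and their mean reaches it too, limit read from the data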;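 further: higher means more ATP so stronger rescue from cytokine killing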
A number is an active result.

Results for COc1ccc(C(=O)NCCNC(=O)c2cnccn2)cc1OC ?
Gli-Sufu block: inactive; Mdm2 MdmX PPI: inactive; GRIN3A LBD mod: inactive; MPTP block: inactive; Beta cell apopt: inactive

How did COc1cccc(NC(=O)Nc2ccc3c(c2)CCC3)c1 do in these assays?
Gli-Sufu block: inactive; Mdm2 MdmX PPI: inactive; GRIN3A LBD mod: inactive; CSC inhib: inactive; MPTP block: inactive; Beta cell apopt: inactive

How did CCN(c1cccc(C)c1)S(=O)(=O)c1ccc2[nH]c(=O)c(=O)[nH]c2c1 do in these assays?
Gli-Sufu block: inactive; Mdm2 MdmX PPI: inactive; GRIN3A LBD mod: 11; CSC inhib: inactive; MPTP block: inactive; Beta cell apopt: inactive

Results for O=C1c2ccc(-c3ccc(F)cc3OCc3ccccc3)cc2S(=O)(=O)c2cccc(C(=O)N3CCCC3)c21 ?
Gli-Sufu block: inactive; Mdm2 MdmX PPI: inactive; GRIN3A LBD mod: inactive; CSC inhib: inactive; MPTP block: inactive; Beta cell apopt: inactive

What do the screens show for `O=C(O)c1ccc(/C=C2/SC(=S)N(Cc3ccccc3)C2=O)cc1`?
Gli-Sufu block: inactive; GRIN3A LBD mod: 19.9; CSC inhib: inactive; MPTP block: inactive; Beta cell apopt: inactive

How did COc1cccc(C(=O)Nc2ccccc2)c1 do in these assays?
Gli-Sufu block: inactive; Mdm2 MdmX PPI: inactive; GRIN3A LBD mod: 26; CSC inhib: inactive; MPTP block: inactive; Beta cell apopt: inactive

What do the screens show for `[NH-]c1ncnc2c1N=C[N+]2=CC=CCO`?
Gli-Sufu block: inactive; GRIN3A LBD mod: 14; CSC inhib: inactive; MPTP block: inactive; Beta cell apopt: inactive

How did COc1cc(CC(=O)C(=O)O)oc(=O)c1 do in these assays?
MPTP block: inactive

How did CCCCNC(=O)C1C(c2ccc(OC)cc2)=Nc2ccccc2N1C(=O)c1ccc2ncccc2c1 (stereo unspecified) do in these assays?
MPTP block: inactive

How did O=C(NC(Cc1ccccc1)C(=O)Oc1ccc2c(C(F)(F)F)cc(=O)oc2c1)OCc1ccccc1 (stereo unspecified) do in these assays?
Gli-Sufu block: inactive; GRIN3A LBD mod: 14.0; CSC inhib: inactive; MPTP block: inactive; Beta cell apopt: inactive

How did Cc1ccc(CN2C3=NCCCN3c3ccccc32)cc1 do in these assays?
Gli-Sufu block: inactive; Mdm2 MdmX PPI: inactive; GRIN3A LBD mod: inactive; CSC inhib: inactive; MPTP block: inactive; Beta cell apopt: inactive

What do the screens show for `COc1ccc(OC)c(S(=O)(=O)N/N=C\c2c[nH]c3ccccc23)c1`?
Gli-Sufu block: inactive; Mdm2 MdmX PPI: inactive; GRIN3A LBD mod: 32; CSC inhib: inactive; MPTP block: inactive; Beta cell apopt: inactive

Results for COc1ccc(-n2ncc3c(=O)n(CC(=O)Nc4ccc5c(c4)OCCO5)cnc32)cc1 ?
Gli-Sufu block: inactive; Mdm2 MdmX PPI: inactive; GRIN3A LBD mod: inactive; MPTP block: inactive; Beta cell apopt: inactive

How did O=C(Nc1cccs1)Nc1ccc(F)cc1F do in these assays?
Gli-Sufu block: inactive; Mdm2 MdmX PPI: inactive; GRIN3A LBD mod: inactive; CSC inhib: inactive; MPTP block: inactive; Beta cell apopt: inactive

How did CCCCCC(=O)N/N=C/c1ccc([N+](=O)[O-])o1 do in these assays?
Gli-Sufu block: inactive; Mdm2 MdmX PPI: inactive; GRIN3A LBD mod: inactive; CSC inhib: inactive; MPTP block: inactive; Beta cell apopt: inactive

How did O=C(CN(C(=O)c1csnn1)c1ccc(F)c(Cl)c1)NCc1ccc2c(c1)OCO2 do in these assays?
Gli-Sufu block: inactive; Mdm2 MdmX PPI: inactive; GRIN3A LBD mod: inactive; CSC inhib: inactive; MPTP block: inactive; Beta cell apopt: inactive

What do the screens show for `Cc1nonc1CN(C)C(=O)CC1C(=O)NCCN1Cc1ccccc1F` (stereo unspecified)?
Gli-Sufu block: inactive; Mdm2 MdmX PPI: inactive; GRIN3A LBD mod: 11; CSC inhib: inactive; MPTP block: inactive; Beta cell apopt: inactive

What do the screens show for `COc1ccc(-c2nc(C#N)c(NCCCN(C)C)o2)cc1OC`?
Gli-Sufu block: inactive; Mdm2 MdmX PPI: inactive; GRIN3A LBD mod: inactive; CSC inhib: inactive; MPTP block: inactive; Beta cell apopt: inactive

What do the screens show for `Cc1cc(S(=O)(=O)N(Cc2ccc3c(c2)OCO3)CC2CCCO2)ccc1-n1cnnn1` (stereo unspecified)?
Gli-Sufu block: inactive; Mdm2 MdmX PPI: inactive; GRIN3A LBD mod: 21; CSC inhib: inactive; MPTP block: inactive; Beta cell apopt: inactive

Results for COc1ccc(C(=O)NNc2ccccc2)cc1 ?
Gli-Sufu block: inactive; Mdm2 MdmX PPI: inactive; GRIN3A LBD mod: inactive; CSC inhib: 131; MPTP block: inactive; Beta cell apopt: inactive

Results for CCOC(=O)c1c(-c2ccc(C)cc2)csc1NC(=O)/C(C#N)=C/c1ccc(O)c(OC)c1 ?
Gli-Sufu block: inactive; GRIN3A LBD mod: 20.2; MPTP block: inactive

What do the screens show for `COc1ccc(C(=O)Nc2ccc3ccccc3c2)cc1`?
Gli-Sufu block: inactive; Mdm2 MdmX PPI: inactive; GRIN3A LBD mod: 21; CSC inhib: inactive; MPTP block: inactive; Beta cell apopt: inactive

How did CCCNC(=O)C1(C)CCCN(C(=O)c2ccc3snnc3c2)C1 (stereo unspecified) do in these assays?
MPTP block: inactive

How did CCOC(=O)C(=Cc1ccc(-n2ccnc2)cc1)C(=O)OCC do in these assays?
Gli-Sufu block: inactive; Mdm2 MdmX PPI: inactive; GRIN3A LBD mod: inactive; CSC inhib: 86; MPTP block: inactive; Beta cell apopt: inactive

Results for CCc1ccc(CN2CCC(n3nccc3NC(=O)C3CCCC3)CC2)cc1 ?
Gli-Sufu block: inactive; Mdm2 MdmX PPI: inactive; GRIN3A LBD mod: inactive; CSC inhib: inactive; MPTP block: inactive; Beta cell apopt: inactive

Results for COc1ccc(CCNC(=O)Nc2ccc3c(c2)c(=O)n(C)n3CC=C(C)C)cc1OC ?
MPTP block: inactive

Results for O=C(CSc1ccc(Cl)cc1)Nc1ccc(N2CCN(c3ccccc3)CC2)c(F)c1 ?
Gli-Sufu block: inactive; Mdm2 MdmX PPI: inactive; GRIN3A LBD mod: 19.4; CSC inhib: inactive; MPTP block: inactive

How did Cc1cccc(NC(=O)Cn2c(/C=C/c3ccccc3)nc3ccccc32)c1 do in these assays?
Gli-Sufu block: inactive; Mdm2 MdmX PPI: inactive; GRIN3A LBD mod: inactive; CSC inhib: inactive; MPTP block: inactive; Beta cell apopt: 80

How did O=C(N/N=C/c1cccs1)[C@H]1C[C@@H]1c1ccccc1 do in these assays?
Mdm2 MdmX PPI: inactive; GRIN3A LBD mod: 22.0; CSC inhib: inactive; MPTP block: inactive; Beta cell apopt: inactive

What do the screens show for `COc1cc(/C=N/Nc2nc(C)nc3c2cnn3-c2ccccc2)ccc1O`?
Gli-Sufu block: inactive; GRIN3A LBD mod: 13.3; MPTP block: inactive

How did CC1=[N+]([O-])C(C)(C)N(O)C1(C)C do in these assays?
Gli-Sufu block: inactive; Mdm2 MdmX PPI: inactive; GRIN3A LBD mod: inactive; CSC inhib: inactive; MPTP block: inactive; Beta cell apopt: inactive
